Our source for the inhibition values is PubChem BioAssay AID449762 (Southern Research Specialized Biocontainment Screening …, 2010).

The structures appear in SMILES notation. About 1,900 (0.58%) of roughly 330,000 compounds were called active. Not shown: some 4% with an inconclusive outcome. Cut-off read from the data, not from the text of the source: inconclusive = inhibition above about 70% without an active follow-up result; inactive = below that. The list is a sample of the results. Entries with a potency or affinity are not part of this list.

A word on the inhibition: it is the relative decrease from the control value, in per cent.

The nature of the test: M. tuberculosis growth inhibition, HTS (AID 449762).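 Note: bacterial growth assessed after seven days of incubation.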 Conditions: M. tuberculosis H37Rv growth inhibition, 7H9 media; at 25 µM; hits give high values.
`O=[N+]([O-])c1cc(C(F)(F)F)cc([N+](=O)[O-])c1N1CCCNCC1`: the inhibition was -2.74% (inactive).

For `Cc1ccc(N=Nc2ccc(O)c3ncccc23)cc1`, the inhibition was 63.9% (inactive).

Take `COc1ccc(N=Nc2ccc(O)c3ncccc23)cc1`: the inhibition was 64.2% (inactive).

Consider `COc1ccc(OCCNC(=O)CCCO)cc1`, for which the inhibition is -4.06% (inactive).

For the compound `Cc1ccsc1/C=N/NC(=O)c1ccc(Cn2cc(Br)cn2)o1`, the inhibition is -7.92% (inactive).

Take `O=C1Nc2cc(C(=O)NCC3CCCO3)ccc2S/C1=C/c1ccccc1F` (configuration not stated): the inhibition was 2.49% (inactive).

For the compound `COc1ccc(-c2csc(/C(C#N)=C\c3cccc([N+](=O)[O-])c3)n2)cc1`, the inhibition is 9.75% (inactive).

Consider `COc1ccc(-c2csc(/C(C#N)=C\c3ccc(OC)c([N+](=O)[O-])c3)n2)cc1`, for which the inhibition was 11.1% (inactive).

Take `C#CC[N+]1(CC#Cc2ccc(C)cc2)CCCCC1`: the inhibition was 6.8% (inactive).

For the compound `Cc1ccc(C#CC[N+]2(C)CCCCC2)cc1`, the inhibition was -6.71% (inactive).

Turning to `Cc1ccc(/C=N/Nc2nnc(Cc3ccccc3)c(=O)[nH]2)o1`, the inhibition was 0.24% (inactive).

`CCOc1ccc(-c2cc(N)n(S(=O)(=O)c3cccc4nsnc34)n2)cc1`: the inhibition was -2.37% (inactive).

Consider `O=C(NCC(c1ccco1)N1CCOCC1)C1CCCCC1` (configuration not stated), for which the inhibition was 1.93% (inactive).

Take `Cn1cnc([N+](=O)[O-])c1Sc1ncnc2nc[nH]c12`: the inhibition was 3.96% (inactive).

As for `O=C(CSc1ncnc2nc[nH]c12)c1ccc([N+](=O)[O-])cc1`, the inhibition was -8.27% (inactive).

In the case of `COc1ccccc1C(=O)NC(=O)COC(=O)c1nc2nc(C)cc(C)n2n1`, the inhibition is -0.8% (inactive).

In the case of `CCc1cc2c(=O)c(-c3nc4ccccc4n3C)c(C(C)C)oc2c(CN2CCN(C)CC2)c1O`, the inhibition is 3.5% (inactive).

As to `COc1ccc(N2C(=O)C(Cl)=C(Nc3ccccc3OC)C2=O)cc1`, the inhibition is -3.72% (inactive).

As for `CCOc1ccccc1NC1=C(Cl)C(=O)N(c2ccc(OC)cc2)C1=O`, the inhibition is -6.27% (inactive).

Consider `O=S(=O)(c1ccc2ccccc2c1)N1CCN(CCO)CC1`, for which the inhibition is 4.19% (inactive).

Take `Cc1ccc(S(=O)(=O)N(CC(=O)c2ccc(Cl)cc2)C(=O)N2CCN(C)CC2)cc1`: the inhibition is -5.16% (inactive).

Take `COc1cccc(CC(NC(C)=O)C(=O)NC2CCN(S(=O)(=O)c3cccc4ccccc34)CC2)c1` (configuration not stated): the inhibition was 1.8% (inactive).

For `COC(=O)c1ccc(NC(=O)CSCc2ccccc2C)cc1`, the inhibition is 21.9% (inactive).

Consider `Cc1cccc(C)c1OCc1cc(C(=O)N2CCN(c3ccccc3)CC2C)no1` (configuration not stated), for which the inhibition is 61.7% (inactive).

As to `CCOc1ccccc1N1CCN(C(=O)c2cn(CC3CCCCC3)nn2)CC1`, the inhibition was 53.5% (inactive).

Regarding `Cc1ccnc(NC(=O)c2ccc(Cl)c(NC(=O)c3ccccc3C)c2)c1`, the inhibition is -1.18% (inactive).

Regarding `O=C(Nc1ccon1)Nc1cccc(Cl)c1Cl`, the inhibition was -8.3% (inactive).

As to `Cc1cc(C(=O)Nc2nc3ccc(S(C)(=O)=O)cc3s2)c(C)o1`, the inhibition was -11.6% (inactive).

On to `Cc1ccc2cc(C(c3nnnn3CC3CCCO3)N3CCc4ccccc4C3)c(=O)[nH]c2c1` (configuration not stated), for which the inhibition was 11.1% (inactive).

In the case of `Nc1ccc(N=Nc2ccccc2)c2ccccc12`, the inhibition was -11.4% (inactive).

For the compound `NS(=O)(=O)c1ccc(N=Nc2ccc(O)c3ncccc23)cc1`, the inhibition was -1.88% (inactive).

Take `CCCC(=O)Nc1nnc(S(=O)(=O)N(CC)c2ccc(OC)cc2)s1`: the inhibition was 6.35% (inactive).

For `O=c1[nH]c2ccccc2nc1Cc1ccc([N+](=O)[O-])cc1`, the inhibition is 1.98% (inactive).

In the case of `Cc1nn(C(C)C(=O)N2CCCC2)c(=O)c2nn(-c3ccccc3)c(C)c12` (configuration not stated), the inhibition is 4.45% (inactive).

As to `Cc1cc(-c2ccccc2)cc(C)[n+]1Cc1ccccc1`, the inhibition is 4.78% (inactive).

Turning to `O=C([O-])c1cc(-c2ccccc2)cc(-c2ccccc2)[n+]1Cc1ccccc1`, the inhibition is 2.25% (inactive).

On to `Cn1c(=O)cc(SCC(=O)N2CCOCC2)c2ccc(Cl)cc21`, for which the inhibition is -11.3% (inactive).

Turning to `Cn1c(=O)cc(SCC(=O)N2CCCC2)c2ccc(Cl)cc21`, the inhibition was 3.77% (inactive).

`Cc1cccc(CCNC(=O)c2cc(S(=O)(=O)N3CCCC3)cn2C)c1`: the inhibition was -6.27% (inactive).

For the compound `Cc1ccc(/C=C/C(=O)OCC(=O)NC(=O)NCc2ccccc2)cc1`, the inhibition was -1.66% (inactive).

With `CC1(C)CC(=O)C2=C(C1)OC(N)=C([N+](=O)[O-])C2c1cccs1` (configuration not stated), the inhibition is 3.64% (inactive).

As to `Cc1ccc(C2C(C#N)=C(N)OC3=C2C(=O)CC(C)(C)C3)s1` (configuration not stated), the inhibition was 4.01% (inactive).

Consider `COC(C(=O)Nc1cccc(F)c1)c1ccccc1` (configuration not stated), for which the inhibition is 1.2% (inactive).

Turning to `COc1ccc(/C=C/C(=O)Nc2cc(S(=O)(=O)N3CCCCC3)ccc2N2CCCCC2)cc1OC`, the inhibition was 6.87% (inactive).

As for `CCN1CCN(c2ccc(S(=O)(=O)N3CCCCC3)cc2NC(=O)/C=C/c2ccc([N+](=O)[O-])cc2)CC1`, the inhibition was 67.1% (inactive).

With `CCCCCNC(=O)c1ccc2c(c1)ncn2-c1ccc(OC)cc1`, the inhibition was 13.7% (inactive).

In the case of `CCOc1ccc([C@@H]2CC=C(C(=O)O)[C@H](c3ccc(Cl)cc3)N2S(=O)(=O)c2ccc(C)cc2)cc1`, the inhibition was -1.26% (inactive).

With `Cn1cc(CCNC(=O)CC2C(=O)NCCN2Cc2cccc(Oc3ccccc3)c2)cn1` (configuration not stated), the inhibition was 2.08% (inactive).

As to `CCCCCNC1=CC(=O)CC(c2ccccc2)C1` (configuration not stated), the inhibition was -1.58% (inactive).

Consider `CN(C)CCCNC1=CC(=O)CC(c2ccccc2)C1` (configuration not stated), for which the inhibition is -4.95% (inactive).

As for `COc1ncnc2c1cnn2-c1ccccc1`, the inhibition is 7.17% (inactive).

As for `C=CCOn1c(=O)c(-c2ccc(OCC)cc2)[n+]([O-])c2ccccc21`, the inhibition was 6.39% (inactive).

Regarding `O=C(CCCSc1nc2ccccc2[nH]1)N1CCN(c2ccc([N+](=O)[O-])cc2)CC1`, the inhibition was -13.5% (inactive).

Take `CC(C)CCNC(=O)C1CCCN(S(=O)(=O)c2ccc(-n3cnnn3)cc2)C1` (configuration not stated): the inhibition was 1.26% (inactive).

For the compound `CCOC(=O)/C=C/C(=O)OCc1csc(CC(=O)Nc2ccccc2C)n1`, the inhibition was -12.3% (inactive).

On to `C/C=C/C(=O)OCc1csc(CC(=O)Nc2ccccc2C)n1`, for which the inhibition is -2.53% (inactive).

Consider `Cc1cc(NC(=O)/C(C#N)=C/c2ccc(-c3cccc(C(F)(F)F)c3)o2)n(-c2ccccc2)n1`, for which the inhibition is 9.74% (inactive).

Consider `COc1ccc(OCC(=O)NNc2nc3ccccc3s2)cc1`, for which the inhibition is 70% (inactive).

Consider `CC(=O)NNc1nc2ccccc2s1`, for which the inhibition is -19.1% (inactive).

In the case of `COc1ccc2nc(NNC(=O)COc3ccccc3)sc2c1`, the inhibition was 6.88% (inactive).

As for `O=C(NNc1nc2ccccc2s1)Nc1ccc(F)cc1`, the inhibition is 7.66% (inactive).

With `CCc1[nH]nc(C(=O)N2CCCC(C(=O)c3cccc(OC(C)C)c3)C2)c1C` (configuration not stated), the inhibition was 8.32% (inactive).

For `CCOC(=O)Cn1nc(-c2ccc(C)cc2)ccc1=O`, the inhibition was -1.62% (inactive).

Turning to `COC(=O)c1ccc(C(=O)OC)c(NC(=O)CSc2ccccn2)c1`, the inhibition was 45% (inactive).

On to `CCOC(=O)c1ccccc1NC(=O)CSc1cccc[n+]1[O-]`, for which the inhibition was -5.24% (inactive).

As for `Cc1c(Cl)cccc1NC(=O)CCN1CCN(C)CC1`, the inhibition is -6.21% (inactive).

Consider `O=C(NCCc1ccccc1)c1c(O)c2cccc3c2n(c1=O)CC3`, for which the inhibition was -1.91% (inactive).

For `CCCCN(C(=O)NC(=O)Nc1ccc(C)cn1)S(C)(=O)=O`, the inhibition is -2% (inactive).

As to `Cc1ccc(NC(=O)CSc2nc3ccccc3c(=O)n2CCCN2CCCCC2)cc1C`, the inhibition was 24.1% (inactive).

Regarding `CC1CCN(CCCn2c(SCC(=O)Nc3ccccc3Cl)nc3ccccc3c2=O)CC1`, the inhibition was 6.66% (inactive).

As to `Cc1ccccc1N(Cc1cc(=O)[nH]c2ccccc12)C(=O)C(C)C`, the inhibition is -1.51% (inactive).

As for `C#CCCC/C(=C\C(=O)N(C)[C@H](C(=O)N(C)[C@H](C(=O)N(C)[C@H](C(=O)N(C)[C@H](C(N)=O)C(C)C)C(C)C)C(C)C)C(C)C)OC`, the inhibition is 2.88% (inactive).

For `Cc1cccc([C@@H]2[C@@H]3C(=O)N(Cc4ccccc4)C(=O)[C@@H]3[C@]3(Cc4ccccc4)C(=O)N(c4cccc(Cl)c4)C(=O)N23)c1`, the inhibition is 12.6% (inactive).

`Cc1cc(Cn2nc(C(=O)NCc3cccc(Br)c3)cc2-c2ccccc2)on1`: the inhibition was 25.4% (inactive).

`Cc1ccc(N2C(=S)NC3c4cc(Cl)ccc4OC2(C)C3C(=O)N(C)C)cc1` (configuration not stated): the inhibition is 0.53% (inactive).

Turning to `CN(C)C(=O)C1C2NC(=S)N(c3cccc(Cl)c3)C1(C)Oc1ccc(Cl)cc12` (configuration not stated), the inhibition is -0.86% (inactive).

For the compound `CSc1cccc(CN2CCN(CCC(C)C)C(CCO)C2)c1` (configuration not stated), the inhibition is -6.35% (inactive).

Consider `COc1ccc(NC(=O)c2cn(CCC#N)nc2-c2ccccc2)cc1`, for which the inhibition is 1.76% (inactive).

For `Cc1nc(C)c(C(=O)N(c2ccc(F)cc2)C(C(=O)NCC2CCCO2)c2ccccc2)s1` (configuration not stated), the inhibition was 6.83% (inactive).

In the case of `Cc1onc(C(=O)N2CCN(Cc3ccccc3)CC2)c1[N+](=O)[O-]`, the inhibition is 3.07% (inactive).

Regarding `CC(=N\NC(=O)c1ccccc1)/C(=N/O)C(=O)Nc1ccccc1`, the inhibition was 19.5% (inactive).

For `O=C1C(C2=C(O)c3ccccc3C2=O)=Nc2ccccc21`, the inhibition is -18.6% (inactive).

Turning to `O=C1C(c2c(O)[nH]c3ccccc23)=Nc2ccccc21`, the inhibition was 26.2% (inactive).

Turning to `O=C(CCCn1c(=O)[nH]c2cc(Cl)ccc2c1=O)NCCCN1CCCC1=O`, the inhibition was 1.6% (inactive).

For `C=CCn1c(SC)nnc1-c1ccc2ncccc2c1`, the inhibition was 0.53% (inactive).

As for `COc1ccc(NC(=O)c2ccc(COc3ccccc3Br)o2)cc1OC`, the inhibition is 55.9% (inactive).

With `COc1ccccc1OCc1ccc(C(=O)Nc2cc(OC)c(OC)c(OC)c2)o1`, the inhibition was 1.45% (inactive).

Consider `O=C1CC2(CCCCC2)Oc2ccccc21`, for which the inhibition was 2.84% (inactive).

Take `O=C(NCC1CC1)c1ccc(Oc2cc(Cl)cc(Cl)c2)o1`: the inhibition is 8.88% (inactive).

As for `Fc1ccc(/C=C\c2nccc3c2[nH]c2ccccc23)cc1`, the inhibition is 3.87% (inactive).

In the case of `N#Cc1ccc(/C=C\c2nccc3c2[nH]c2ccccc23)cc1`, the inhibition is 23.4% (inactive).

With `CCCn1c(SCC(=O)N2CCCc3ccccc32)nnc1-c1ccco1`, the inhibition was -5.68% (inactive).
